Most compounds without a hit are left out; they make up all but 2.3% or so of the library.
CHRM1 antagonist: blocks human M1 muscarinic receptor | P11229 | CHO-K1 hM1, Fluo-8 calcium fluorescence, ACh EC80 antagonist | inhibition, % at 3 µM | hit rate 1.3% among 360,000;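 active means percent inhibition above its own plate's cutoff, namely the mean of that plate's compound wells plus 3 SD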;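 further: peak over basal fluorescence ratio during 140 s after agonist addition; 0% = ACh EC80 plus DMSO and 100% = DMSO alone without agonist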
Target sequence (P11229 whole entry, looked up): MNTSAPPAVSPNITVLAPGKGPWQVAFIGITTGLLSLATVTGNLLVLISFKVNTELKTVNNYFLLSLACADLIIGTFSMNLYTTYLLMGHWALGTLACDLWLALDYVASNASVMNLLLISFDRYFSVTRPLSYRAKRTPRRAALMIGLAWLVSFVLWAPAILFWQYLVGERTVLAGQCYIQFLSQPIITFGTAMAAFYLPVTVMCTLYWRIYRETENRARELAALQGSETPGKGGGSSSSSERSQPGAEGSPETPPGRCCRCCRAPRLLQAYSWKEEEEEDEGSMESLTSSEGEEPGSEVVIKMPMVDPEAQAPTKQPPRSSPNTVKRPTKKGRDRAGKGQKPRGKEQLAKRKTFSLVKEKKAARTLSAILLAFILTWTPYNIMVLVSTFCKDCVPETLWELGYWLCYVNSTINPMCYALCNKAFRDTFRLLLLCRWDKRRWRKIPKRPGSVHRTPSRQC
CHO-K1 Ca antag: M1 antagonist counterscreen hit in parental CHO-K1 cells. hit rate 0.6% among 360,000. AID 602250. inhibition, % at 3 µM. ATP-induced calcium, Fluo-8 fluorescence;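 active means inhibition above a per-plate cutoff, the plate's mean sample inhibition plus 3 SD, cut at about 24% in these data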;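 further: 0% = DMSO plus EC80 ATP and 100% = DMSO alone without ATP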
CHO-K1 Ca ag: counter-screen for M1 agonists: effect in parental CHO-K1 cells; Fluo-8 calcium fluorescence; scaled to maximal ATP response, vehicle zero; activation, % at 3 µM; hit rate 0.48% among 360,000; AID 602248; in the data active means activation above about 15%;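 further: untransfected CHO-K1 host cells lacking M1 receptor as counterscreen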
CHRM1 PAM: potentiates human M1 receptor response to acetylcholine | hit rate 0.088% among 360,000 | activation, % at 3 µM | CHO-K1 hM1, Fluo-8 calcium fluorescence, ACh EC20; 0% = ACh EC20, 100% = maximal ACh; in the data active means activation above about 19%, passing the limit was not always enough
CHO-K1 Ca PAM: nonselective activator or artifact in parental CHO-K1 calcium assay; hit rate 0.02% among 360,000; ATP EC20, Fluo-8 calcium fluorescence; 0% at ATP EC20, 100% at ATP max; activation, % at 3 µM;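 active means activation above the run cutoff, the mean activation of all test compounds plus 3 SD, cut at about 40% in these data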;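 further: peak over basal fluorescence ratio in a 140 s read after ATP addition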
M1 ag: agonists of human M1 muscarinic receptor. CHO-K1 hM1, Fluo-8 calcium fluorescence, agonist mode; 0% DMSO, 100% acetylcholine EC100. activation, % at 3 µM. P11229. hit rate 0.33% among 360,000;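 active means activation above the run's mean compound activation plus 3 SD, cut at about 16% in these data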;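 further: peak over basal fluorescence ratio within a 140 s kinetic read after compound addition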
An asterisk follows results filed as active; . = not tested or not shown.

SMILES	CHRM1 antagonist	CHO-K1 Ca antag	CHO-K1 Ca ag	CHRM1 PAM	CHO-K1 Ca PAM	M1 ag
c1ccc(CNc2nc(NCCc3ccncc3)c3sccc3n2)cc1	91*	99*	93*	-31	-14	99*
Nc1c(C(=O)Nc2nccs2)sc2nc(-c3cccs3)cc(C(F)(F)F)c12	37*	38*	27*	-5	6	28*
OC(COc1ccccc1)CN1CCCCC1 (stereo unspecified)	-13	-22	2	3	26	-4
Cc1ccccc1C(=O)NCC(=O)N1CCN(C/C=C/c2ccccc2)CC1	33*	-7	1	-18	-14	23*
c1cnc(N2CCN(c3cnccn3)CC2)nc1	-2	-17	0	4	2	-1
COc1ccc(-c2nnc3ccc(SCC(=O)Nc4nccs4)nn23)cc1OC	6	3	7	-1	15	-9
COc1ccc(-c2cc(=O)c3ccc(O)cc3o2)cc1	-23	1	0	24*	10	1
CCC(C)(C)c1ccc(OCCCC[n+]2cccc(C)c2C)c(C(C)(C)CC)c1	73*	13	25*	-24	11	-8
COc1ccc(-c2coc3c(C(=O)NCc4ccc(OC)c(OC)c4)cccc23)c(C)c1	44*	23	13	-19	1	3
O=[N+]([O-])c1ccc(OCc2cnc(Cl)s2)c([N+](=O)[O-])c1	0	-20	4	2	18	-4
COc1ccccc1/C=C/CN1CCCC(CO)(CCc2ccccc2)C1 (stereo unspecified)	19	0	1	-18	12	-8
CN(c1ccc(C(=O)Nc2ccccn2)cc1)S(=O)(=O)c1ccccc1	-8	-10	0	11	14	-1
CCCOc1ccc(OC(=O)c2ccc(Br)o2)cc1	17	13	3	-8	2	45*
O=C1CCC(=O)N1c1nc2n(n1)C(c1ccccc1)C=C(c1ccc(Br)cc1)N2 (stereo unspecified)	1	3	1	4	6	-2
O=C(Nc1ccc(F)cc1Cl)c1ccc2c(=O)n3c(nc2c1)CCC3	-23	8	0	17	-13	2
Cc1onc(-c2ccccc2)c1C(=O)NNC(=S)NC(=O)c1ccc(Cl)cc1Cl	16	1	26*	-28	-12	90*
Cc1cc(C)c2c(CN3CCN(Cc4ccc5c(c4)OCO5)CC3)cc(=O)oc2c1	33*	-10	1	-27	18	-7
COc1ccc(CSc2nc(C)cc(=O)[nH]2)cc1Br	-7	-3	19*	4	18	-3
CC1CCCCN1C(=S)Nc1ccc(S(=O)(=O)N2CCCCC2)cc1 (stereo unspecified)	-17	4	0	13	-1	-1
CCOC(=O)C1CCCN(CCC(=O)Nc2cc(OC)ccc2OC)C1 (stereo unspecified)	-5	-3	0	1	-2	16*
C[C@@H]1CCCCCCCCC(=O)OCCN[C@H](C)CCCCCCCCC(=O)OCCN[C@H](C)CCCCCCCCC(=O)OCCN1	47*	-2	0	-38	1	-14
CN(CCc1ccccc1)C(c1ccnc2ccccc12)c1nnnn1-c1ccc2c(c1)OCCO2 (stereo unspecified)	.	26*	0	.	-7	.
CNC(=O)C[C@H]1C(=O)N(CCc2ccccc2)C[C@@H]1c1ccc(OC)cc1	-19	-20	0	9	24	-9
CCCNC(=O)C1(C)CCCN(C(=O)COCc2ccccc2)C1 (stereo unspecified)	3	-2	0	-6	-3	-3
Cc1ccc(C(=O)N2CCN(C/C=C/c3ccccc3)CC2)cc1S(=O)(=O)N1CCOCC1	73*	-9	6	-27	17	-7
SMILES	CHRM1 antagonist	CHO-K1 Ca antag	CHO-K1 Ca ag	CHRM1 PAM	CHO-K1 Ca PAM	M1 ag
CNC(=O)CSc1nc2ccccc2c(=O)n1CCc1ccccc1	8	-4	0	-2	7	-2
CC1CCN(CCCCOc2cccc(C(C)C)c2)CC1	70*	10	1	-31	-24	-5
CCOC(=O)c1sc2ccc(S(=O)(=O)N3CC(C)CC(C)C3)cc2c1N (stereo unspecified)	-4	-11	1	7	21	-5
CCOc1cccc(NC(=O)C(Cc2cccs2)c2nn[nH]n2)c1 (stereo unspecified)	12	27*	0	-7	-9	-4
C[C@H](O)[C@@H]1CN2CCc3c([nH]c4ccccc34)[C@@H]2C[C@@H]1N(C)Cc1cc(Cl)cc(Cl)c1	-3	-8	0	-5	-8	33*
CCN(C(=O)CSc1nnc(-c2ccco2)n1Cc1ccccc1)C1CCS(=O)(=O)C1 (stereo unspecified)	-22	-19	0	27*	11	-4
COc1ccc(N2C(=O)CC(N3CCN(S(=O)(=O)c4cc(C)ccc4C)CC3)C2=O)cc1 (stereo unspecified)	5	12	16*	-5	2	-4
C=CCN(c1ccc(C(=O)Nc2ccc(NC(C)=O)cc2)cc1)S(C)(=O)=O	-10	2	1	14	21	-8
Cc1ccc(N2CC(C(=O)Nc3ccc(S(=O)(=O)NCC4CCCO4)cc3)CC2=O)cc1C (stereo unspecified)	-1	-9	0	0	-4	-5
COCCNc1ncnc2c1ncn2[C@H]1CN(Cc2ccncc2)C[C@@H](CO)O1	-25	-8	0	21	16	3
CN(C)CCCN(Cc1ccccc1)C(=S)Nc1ccc(SC(F)F)cc1	88*	-12	6	-22	19	-4
O=C(CCc1c[nH]c2ccccc12)N1CCN(S(=O)(=O)c2ccc([N+](=O)[O-])cc2)CC1	-4	-9	3	1	18	-2
CCCCCOC(=O)C1=C(C)Nc2ncnn2C1c1cccs1 (stereo unspecified)	27*	21	4	-9	3	-3
COc1ccc(C(=O)N2CCN(S(=O)(=O)c3ccc(Cl)cc3)CC2)cc1OC	-7	-7	2	8	20	-5
COc1cccc(NC(=O)C2CCN(S(=O)(=O)c3ccc4c(c3)CC(C)N4C(C)=O)CC2)c1 (stereo unspecified)	4	-15	9	-5	3	0
Cc1occc1-c1nnc(SCC(=O)Nc2nc(C(C)(C)C)cs2)o1	51*	30*	11	-24	-10	-1
COc1ccc(OCC(=O)Nc2ccc3c(c2)nc(CCN2CCN(c4ccccn4)CC2)n3C)cc1	64*	4	5	-29	2	-3
Cc1cc(C)c(C)c(S(=O)(=O)N2CCN(C(=O)C3CSC4(C)CCC(=O)N34)CC2)c1C (stereo unspecified)	-4	9	1	2	-4	-3
